# Data published in PubChem BioAssay (Tox21).
# Calls of active or inactive are those of the source. Entries that show only a call come without a potency. Calls follow the shape of the full dose curve.
# Molecular target: Gonadotropin-releasing hormone receptor (Homo sapiens) (UniProt P30968)
# Assay: Human gonadotropin-releasing hormone receptor (GnRHR) small molecule agonists, calcium flux assay in GnRHR-HEK293 cells (AID 1920063); also: nearly all actives have a fitted effect of over 35% in size
# Settings: calcium flux fluorescence, agonist mode; series mostly up to 57.6 µM
# From the text: National Center for Advancing Translational Sciences [NCATS]
# Division of Preclinical Innovation [DPI]
# U.S. Environmental Protection Agency [EPA]
# National Institutes of Environmental Health Sciences [NIEHS]
# National Toxicology Program [NTP]
# U.S. Food and Drug Administration [FDA]
# Gonadotropin-releasing hormone receptor (GnRHR) is a G-protein-coupled receptor (GPCR) and acts (through phospholipase C) to increase intracellular inositol trisphosphate and then release intracellular calcium stores. Cell-based GnRHR-Hek293 calcium influx assay is using HEK293 cells that have been genetically engineered to express the human GnRHR, which activity can be measured by calcium signaling. A compound/drug can activate (agonist) GnRHR that can be monitored by levels of intracellular calcium.
# GnRHR-HEK293 cells developed by Codex Corp contain human GnRHR reporter gene, which was stably integrated into HEK 293 cells. The compound activation can be detected by fluorescence intensity via calcium flux assay. This cell line has been used to screen the Tox21 10K compound library to identify GnRHR agonists.
# GnRHR-Hek293 cells were dispensed at 1500cells/4uL/well in 1536-well black wall/clear bottom plates using a multidrop dispenser. After the assay plates were incubated at a 37 C/5% CO2 incubator for 18 hours, 4 uL of Calcium Dye Solution was added to each well. The plates were incubated at 37 C for 1 hour. For agonist mode, 23 nL of compounds dissolved in DMSO, positive controls or DMSO only was transferred to the assay plate by a pin tool station. The fluorescence intensity in the plates was measured using FDSS 7000EX kinetic plate reader with a filter set of Ex/Em=480/540 for 3 min at 1 sec intervals. Each test compound was measured at 15 concentrations and in triplicates.
# Potency is read from the fitted curve at half-maximal effect.
# Gonadotropin-releasing hormone receptor (Homo sapiens), sequence (P30968 whole entry, looked up): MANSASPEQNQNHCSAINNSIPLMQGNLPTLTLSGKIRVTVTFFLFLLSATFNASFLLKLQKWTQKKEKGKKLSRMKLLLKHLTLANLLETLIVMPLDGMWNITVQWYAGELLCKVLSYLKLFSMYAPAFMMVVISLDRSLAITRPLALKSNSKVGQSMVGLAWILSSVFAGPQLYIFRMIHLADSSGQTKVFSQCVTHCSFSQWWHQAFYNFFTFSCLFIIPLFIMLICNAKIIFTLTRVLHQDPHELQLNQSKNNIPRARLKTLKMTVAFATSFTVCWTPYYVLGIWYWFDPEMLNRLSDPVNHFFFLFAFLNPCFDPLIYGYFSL
SMILES,Potency,activity change
O=C(OCc1ccccc1)C(=O)OCc1ccccc1,inactive,
COC(=O)C(c1ccccc1Cl)N1CCc2sccc2C1 (stereo not given),inactive,
CCOc1cc(OCC)c(C(C)=O)cc1OCC,inactive,
C=CCSCC1Nc2cc(Cl)c(S(N)(=O)=O)cc2S(=O)(=O)N1 (stereo not given),inactive,
Nc1cccc2c(=O)[nH][nH]c(=O)c12,inactive,
c1ccc(CNCCNCc2ccccc2)cc1,inactive,
CCC(=O)O[C@]1(C(=O)COC)[C@@H](C)C[C@H]2[C@@H]3CCC4=CC(=O)C=C[C@]4(C)C3(F)[C@@H](O)C[C@@]21C (stereo not given in full),inactive,
COc1c(C)c2c(c(O)c1C/C=C(\C)CCC(=O)O)C(=O)OC2,inactive,
COc1cc(NS(=O)(=O)c2ccc(N)cc2)ncn1,inactive,
CC1=C(C(=O)OC(C)C)C(c2cccc([N+](=O)[O-])c2)C(C(=O)OC2CN(C(c3ccccc3)c3ccccc3)C2)=C(N)N1 (stereo not given),inactive,
CN(C)[C@@H]1C(=O)C(C(=O)NCN2CCCC2)=C(O)[C@@]2(O)C(=O)C3=C(O)c4c(O)cccc4[C@@](C)(O)C3C[C@@H]12 (stereo not given in full),inactive,
C=C[Si](C)(C)O[Si](C)(C)C=C,inactive,
CCN(CCCCOC(=O)c1ccc(OC)c(OC)c1)C(C)Cc1ccc(OC)cc1 (stereo not given),inactive,
Cc1cc(CC(=O)O)c(C)n1-c1ccc(Cl)cc1,inactive,
CC(C)c1cc(C(C)C)cc(C(C)C)c1,inactive,
CCN(Cc1c(F)cccc1Cl)c1c([N+](=O)[O-])cc(C(F)(F)F)cc1[N+](=O)[O-],inactive,
CC(C)CCOC(=O)CC(C)C,inactive,
CCCCC,38.3 µM (active),
Nc1nc2c(ncn2COC(CO)CO)c(=O)[nH]1,inactive,
Cc1cc(NC(=O)C2=C(O)c3ccccc3S(=O)(=O)N2C)no1,inactive,

SMILES,Potency,activity change
CC(C)(C)OC(=O)c1ccccc1C(=O)O,inactive,
CC(=O)Nc1ccn(C2COC(COC(=O)c3ccccc3)O2)c(=O)n1 (stereo not given),inactive,
CCN(CC)CCOc1ccc(C(O)(Cc2ccc(Cl)cc2)c2ccc(C)cc2)cc1 (stereo not given),inactive,
CC(C)=CCC1C(=O)N(c2ccccc2)N(c2ccccc2)C1=O,inactive,
Nc1ccc(S(=O)(=O)Nc2ccnn2-c2ccccc2)cc1,,"-0.562% [at 11.8 µM, hits give high values] (inactive)"
CC(C)C1OCCN1CCOC(=O)NCCCCCCNC(=O)OCCN1CCOC1C(C)C (stereo not given),inactive,
CC(=O)OC1CCCCC1C(C)(C)C (stereo not given),inactive,
C=CC(=O)OCCCl,inactive,
C=CCON/C(CCC)=C1\C(=O)CC(C)(C)C(C(=O)OC)=C1O,inactive,
Cc1cc(=O)[nH]c(=O)[nH]1,inactive,
COc1ccc(C)cc1[N+](=O)[O-],inactive,
CCCCCCCCOc1ccc(C(=O)O)cc1,inactive,
CCCCCC[C@@H](CCC)C(=O)O,inactive,
CC1(N)CCC(C(C)(C)N)CC1 (stereo not given),inactive,
CCn1nc(Cc2ccccc2)cc1C1CCN(C[C@H]2C[C@H](N(C)[C@@H](C(=O)O)C(C)C)C[C@@H]2c2cccc(F)c2)CC1,inactive,
O=C(c1ccccc1)c1cccc(O)c1,inactive,
COc1cc(OC)nc(NC(=O)NS(=O)(=O)Nc2ccccc2C(=O)N(C)C)n1,inactive,
CC(=O)C(C)=O,inactive,
CCCCS(=O)(=O)N[C@@H](Cc1ccc(OCCCCC2CCNCC2)cc1)C(=O)O,inactive,
CCC(CO)(CO)[N+](=O)[O-],inactive,
